Experimental data published in PubChem BioAssay (NCI).
Compounds without any hit were thinned out: in the full panel of roughly 83,000, 20% have a hit.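 Growth was measured after 48 h exposure to one concentration of compound in 96-well plates. Values under 10 count as active.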 Active and inactive are the calls of the source.

Key:
Experiment in all cases: NCI-60 one-dose screen, 48 h (100 = growth as untreated, 0 = no growth, -100 = all killed)
Details in all cases: 10 µM unless noted
[1] = system: HCT-15 colon
[2] = system: HT29 colon
[3] = system: SNB-75 CNS
[4] = system: SNB-19 CNS
[5] = system: U251 CNS
[6] = system: PC-3 prostate
[7] = system: SK-MEL-5 melanoma
[8] = system: UACC-62 melanoma
[9] = system: LOX IMVI melanoma
[10] = system: SK-MEL-28 melanoma

Measured: growth

COc1ccc(-c2nc3c(c(-c4ccc(Cl)cc4)nn3-c3ccccc3)c(-c3ccc(O)cc3)c2C#N)cc1
inactive: [1] 29.7% | [2] 23% | [3] 35.1% | [4] 62.1% | [5] 33.7% | [6] 23.9% | [7] 42.9% | [8] 56.9% | [9] 12.4% | [10] 59.2%

CCN1C(=O)N(CC)C2C1N=C(SC)N2/N=C/C=C/c1ccccc1OC (stereo not given)
active: [1] 7.58% | [2] 3.96% | [7] 0.74%
inactive: [3] 44.6% | [4] 15.4% | [5] 16.1% | [6] 18.4% | [8] 30.5% | [9] 14.6% | [10] 51.5%

CCCCCCCCCCCCCCCCCC1=NCCN1CCO
inactive: [1] 61.7% | [2] 61.5% | [3] 80.6% | [4] 95.5% | [5] 75.6% | [6] 63.6% | [7] 106% | [8] 92% | [10] 89.4%
active: [9] -47.2%

CC(C)=CC[C@@H]1CC2(CC=C(C)C)C(=O)C(OC3(C(=O)c4ccccc4)C(=O)C4(CC=C(C)C)C[C@@H](CC=C(C)C)C(C)(C)C(CC=C(C)C)(C4=O)C3=O)(C(=O)c3ccccc3)C(=O)C(CC=C(C)C)(C2=O)C1(C)C (stereo not given in full)
inactive: [3] 37.6% | [4] 11.6% | [10] 14.9%
active: [1] 5.15% | [2] -16.1% | [5] 5.76% | [6] -17.3% | [7] -77.5% | [8] -71.3% | [9] 1.63%

S=C(Nc1ccc(Cl)cc1)Nc1ccc(Cl)cc1 (tested in a mixture with another compound)
active: [1] 9.22% | [2] 1.05% | [5] -36.6% | [6] 3.81% | [7] -61.3% | [9] 5.65%
inactive: [3] 16.8% | [4] 24.7% | [8] 13.8% | [10] 25.8%

CC(C)CC(=O)C(CCc1ccccn1)C(C)C (stereo not given)
inactive: [1] 101% | [2] 98.3% | [3] 111% | [4] 108% | [5] 107% | [6] 99.7% | [7] 103% | [8] 103% | [9] 96.5% | [10] 109%

COc1ccc(-c2cnnn2-c2nonc2-n2cccc2)cc1
active: [2] 8.25% | [3] -15.9%
inactive: [1] 21.4% | [4] 37.6% | [5] 22.1% | [6] 28.8% | [7] 31.9% | [8] 24.1% | [9] 34.1% | [10] 18.4%

CC1(C)CN(CCNc2nccc(-c3c(-c4cccc(O)c4)nc4sccn34)n2)S(=O)(=O)N1
active: [8] -8.38%
inactive: [1] 95.7% | [2] 54.4% | [3] 30.5% | [4] 87.8% | [5] 74% | [6] 50.8% | [7] 58.4% | [9] 18.2% | [10] 20.1%

CC(=O)CC(c1ccc([N+](=O)[O-])cc1)c1c(O)c2ccccc2oc1=O (stereo not given)
inactive: [1] 110% | [2] 106% | [3] 81.7% | [4] 109% | [5] 104% | [6] 92% | [7] 91.9% | [8] 100% | [9] 101% | [10] 113%

CS(=O)(=O)c1ccc(C(=O)N/N=C/c2ccccc2Cl)cc1
inactive: [1] 102% | [2] 104% | [3] 84.9% | [4] 95.1% | [5] 90.3% | [6] 99% | [7] 111% | [8] 98.5% | [9] 99.9% | [10] 103%

COc1ccc(/C=C/c2nc3ccccc3c(=O)n2-c2ccc(C#Cc3ccc(C(C)(C)C)cc3)cc2C)c(OC)c1
inactive: [1] 59.3% | [2] 78% | [3] 99.4% | [4] 105% | [5] 75.3% | [6] 53% | [7] 69.7% | [8] 72.6% | [9] 80% | [10] 109%

COc1ccc(NC(=O)c2sc3c(=O)[nH]c(C(F)(F)F)nc3c2C)cc1
inactive: [1] 104% | [2] 103% | [3] 93.7% | [4] 112% | [5] 98.6% | [6] 90.5% | [7] 106% | [8] 98.9% | [9] 101% | [10] 109%

Cc1ccc(C)c2c1SC1=NNC(Oc3ccc(Cl)cc3)=C(C#N)C(=N)N12
inactive: [1] 104% | [2] 103% | [3] 92.2% | [4] 110% | [5] 98.4% | [6] 85% | [7] 93.5% | [8] 97.1% | [9] 99.7% | [10] 107%

NC(N)=N/N=C/c1ccc(Cl)cc1
inactive: [1] 70.5% | [2] 35.9% | [3] 81.1% | [4] 91.2% | [5] 88.8% | [6] 84.8% | [7] 74.5% | [8] 78.8% | [9] 86.3% | [10] 93.5%

COc1cc(-c2nn(C(=O)NCCN3CCN(C)CC3)cc2-c2ccncc2)ccc1Cl
inactive: [1] 88.7% | [2] 47% | [3] 42.3% | [4] 77.5% | [5] 80.9% | [6] 74.3% | [7] 62.4% | [8] 57.6% | [9] 85.9% | [10] 68.1%

CCC1=CC2CN(C1)Cc1c([nH]c3ccccc13)[C@@](C(=O)OC)(c1cc3c(cc1OC)N(C)[C@H]1[C@@](O)(C(=O)OC)[C@H](OC(C)=O)[C@]4(CC)C=CCN5CC[C@]31[C@@H]54)C2 (stereo not given in full)
active: [2] 2.55% | [3] -5.65% | [7] -46.9%
inactive: [1] 21.5% | [4] 53.6% | [5] 11% | [6] 34.5% | [8] 43.6% | [9] 20% | [10] 62.1%

C=CC(=O)N1CN(C(=O)C=C)CN(C(=O)C=C)C1
active: [1] 3.65%
inactive: [2] 26.2% | [3] 60% | [4] 107% | [5] 88.9% | [6] 90.8% | [7] 71.5% | [8] 74.3% | [9] 71.4% | [10] 72.7%

O=C(CCl)Nc1ccc2c(c1)C(=O)c1ccccc1C2=O
active: [1] -38.8% | [2] -63.6% | [5] -56.3% | [6] -12.6% | [7] -82.8% | [8] -54.9% | [9] -81%
inactive: [3] 41.7% | [4] 36.9% | [10] 35.4%

CCCCCCCCCCCC1=NC(C)(C)CN1CCO
inactive: [1] 18% | [3] 65.2% | [4] 100% | [5] 21.8% | [6] 42.5% | [7] 58.9% | [10] 68.5%
active: [2] -25.2% | [8] -14.3% | [9] 6.59%

CCN(CC)c1ccc(/C=N/N=C(N)N)cc1
inactive: [1] 41.2% | [3] 40.2% | [4] 73.6% | [5] 46.9% | [6] 30.7% | [7] 40.2% | [8] 48.4% | [9] 55.5% | [10] 61.7%
active: [2] 9.78%

C[Si](C)(C)C(c1ccccc1)c1ccccc1
inactive: [1] 91.8% | [2] 101% | [3] 102% | [4] 111% | [5] 100% | [6] 80.3% | [7] 115% | [8] 108% | [9] 95.9% | [10] 115%

CN1CCCN(CCNc2nccc(-c3c(-c4cccc(O)c4)nc4sccn34)n2)S1(=O)=O
inactive: [1] 33.7% | [2] 38.7% | [3] 12.9% | [4] 99.4% | [5] 56.6% | [6] 30.3% | [7] 37.7% | [9] 14.2% | [10] 18.1%
active: [8] -12.6%

CCN(CC)CCNC(=O)n1cc(-c2ccncc2)c(-c2cc(Cl)cc(OC)c2)n1
inactive: [1] 86% | [2] 31.3% | [3] 48% | [4] 76.5% | [5] 75.4% | [6] 79.8% | [7] 84.8% | [8] 70.3% | [9] 78.7% | [10] 91.3%

C#C[C@]1(O)CC[C@H]2[C@@H]3CC=C4c5sc(-c6cccc(Br)c6)nc5CC[C@]4(C)[C@H]3CC[C@@]21C
inactive: [1] 61.7% | [2] 83.1% | [3] 59% | [4] 84.6% | [5] 70.9% | [6] 57.2% | [7] 99.9% | [8] 89.9% | [9] 71.6% | [10] 54.7%

COc1cnc2c(c1)C(=O)c1c-2n(CCCN2CCNCC2)c(=O)c2cc(Cl)ccc12
inactive: [3] 39.7% | [4] 30.4% | [7] 45.2%
active: [1] -89.4% | [2] -80.4% | [5] -98.4% | [6] -84% | [8] -45% | [9] -84.6% | [10] -88.2%

CC(C)(C)c1nn(-c2ccccc2)c2c1C(=O)CSC(c1ccccc1Cl)N2 (stereo not given)
inactive: [1] 25.1% | [2] 18.5% | [4] 39.8% | [5] 33.2% | [6] 15.5% | [7] 11.6% | [8] 38.7% | [9] 35.5% | [10] 47.3%
active: [3] -1.74%

CCN(CC)c1cc(C)c(Cc2c(OC)ccc3ccccc23)cc1C
inactive: [1] 97.8% | [2] 73.7% | [3] 91.1% | [4] 93.2% | [5] 94.9% | [6] 83.9% | [7] 99.4% | [8] 79.8% | [9] 94.9% | [10] 100%
